Where “and” joins values, the source holds several entries; their conditions need not be identical. Identical values can stand only once. Results filed as inconclusive are left out. Calls of active or inactive are those of the source. Unless noted, calls follow the shape of the full dose curve.
Tested on: not listed separately
Test: AP1 Signaling Pathway (AID 357; active = well fitted curve in either direction with a large enough effect, not every such curve was filed as active;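 also: ME-180 reporter cells stimulated with EGF at its EC50 level; % is scaled to controls: 0 for no effect and ±100 for the full control effect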)
Details: ME-180 (cervical carcinoma) AP-1-bla reporter, EGF-induced, beta-lactamase ratio, 5 h; at 38 µM (top of the series)
How it was run: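 Beta-lactamase reporter under AP-1 response element, ME-180 background. Stimulus: EC50 EGF. Compound exposure 5 h, 37 °C. Detection: CCF4, 2.5 h RT, 460/530 nm. Values: AC50 from titration.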

| Compound | activity change, negative = inhibition |
| --- | --- |
| COc1ccc([C@@H]2CNC(=O)C2)cc1OC1CCCC1 | -7.79% (inactive) |
| CN(C)CC[C@H](c1ccc(Cl)cc1)c1ccccn1 | 10.2% (inactive) and 11.2% (inactive) |
| CC(C)[C@H](CO)Nc1nc(Nc2cccc(Cl)c2)c2ncn(C(C)C)c2n1 | -111% (active) |
| COc1ccc2c(c1OC)C(=O)OC2[C@H]1c2c(cc3c(c2OC)OCO3)CCN1C (stereo not given in full) | -1.8% (inactive) |

Molecular target: Cytochrome P450 1A2 (Homo sapiens) (UniProt P05177)
Sequence (P05177 whole entry, looked up): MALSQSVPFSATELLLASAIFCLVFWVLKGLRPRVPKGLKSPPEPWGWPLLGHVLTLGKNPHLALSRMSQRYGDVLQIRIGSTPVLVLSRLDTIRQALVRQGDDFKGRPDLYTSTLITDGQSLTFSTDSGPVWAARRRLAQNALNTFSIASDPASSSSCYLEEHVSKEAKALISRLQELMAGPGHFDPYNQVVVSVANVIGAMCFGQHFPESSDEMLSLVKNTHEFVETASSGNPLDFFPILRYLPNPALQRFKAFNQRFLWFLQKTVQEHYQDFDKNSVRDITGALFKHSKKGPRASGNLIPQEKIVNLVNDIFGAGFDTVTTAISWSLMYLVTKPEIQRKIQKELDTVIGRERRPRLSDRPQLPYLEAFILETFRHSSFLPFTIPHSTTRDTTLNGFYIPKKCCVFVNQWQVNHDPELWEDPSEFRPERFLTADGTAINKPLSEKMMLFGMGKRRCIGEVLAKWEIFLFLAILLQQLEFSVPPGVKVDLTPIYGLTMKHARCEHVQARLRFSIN
Test: p450-cyp1a2 (AID 410); also: potency is read from the fitted curve at half-maximal effect;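 as to activity change, negative = inhibition: -100% = full effect of reference inhibitor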
Details: recombinant CYP1A2, luciferin-ME demethylation, luminescence; series mostly up to 57 µM; activity change, negative = inhibition: at the top concentration
How it was run: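 O-Demethylation of luciferin 6' methyl ether by human CYP1A2 is monitored as luciferase luminescence. Substrate sits at Km (100uM); enzyme is 20nM. Values are scaled to 57 uM furafylline as maximal inhibition.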

| Compound | Potency | activity change, negative = inhibition |
| --- | --- | --- |
| O=c1c(O)c(-c2ccc(O)c(O)c2)oc2cc(O)ccc12 | 1.58 µM (active) and 2.51 µM (active) |  |
| Nc1nc2c(c(=O)[nH]1)N(C=O)[C@H](CNc1ccc(C(=O)N[C@@H](CCC(=O)O)C(=O)O)cc1)CN2 |  | -1.3% [at 25.6 µM] (inactive) |
| COc1cc2c(cc1OC)[C@@H]1C(=O)c3ccc4c(c3O[C@@H]1CO2)C=CC(C)(C)O4 | 15.8 µM (active) |  |
| CCN1CCN(C(=O)N[C@H](C(=O)N[C@@H]2C(=O)N3C(C(=O)O)=C(CSc4nnnn4C)CS[C@@H]23)c2ccc(O)cc2)C(=O)C1=O |  | -9.6% [at 25.6 µM] (inactive) |
| CN(C)CC[C@H](c1ccc(Cl)cc1)c1ccccn1 | inactive |  |
| CCOC(=O)C1=C(C)NC(=S)NC1c1cccc(O)c1 (stereo not given) | 39.8 µM (active) |  |
| CC(C)[C@H](CO)Nc1nc(Nc2cccc(Cl)c2)c2ncn(C(C)C)c2n1 | 2 µM (active) and 316 nM (active) |  |
| COc1ccc2c(c1OC)C(=O)OC2[C@H]1c2c(cc3c(c2OC)OCO3)CCN1C (stereo not given in full) | inactive |  |
| CN(N=O)C(=O)N[C@H]1C(O)OC(CO)[C@@H](O)[C@H]1O (stereo not given in full) |  | -13.1% (inactive) |
| CC(Oc1ccc(O)cc1)(P(=O)(O)O)P(=O)(O)O |  | 8.4% (inactive) |

Tested on: not listed separately
Test: NFAT Signaling Pathway (AID 444; active = well fitted curve in either direction with a large enough effect, not every such curve was filed as active;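 also: carbachol stimulus at about its EC50 of 1 µM final; % is scaled to controls: 0 for no effect and ±100 for the full control effect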)
Details: Jurkat NFAT-bla M1, carbachol, beta-lactamase ratio, 5 h; at 17.2 µM (top of the series)
How it was run: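 Read-out: CCF4 FRET ratio (460 nm/530 nm) after 1 h RT dye loading, used for %activity and AC50 from titration series. Cells: Jurkat NFAT-β-lactamase/M1 line, treated with compound plus 1 uM carbachol for 5 h, 37 °C.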

| Compound | activity change, negative = inhibition |
| --- | --- |
| Nc1nc2c(c(=O)[nH]1)N(C=O)[C@H](CNc1ccc(C(=O)N[C@@H](CCC(=O)O)C(=O)O)cc1)CN2 | 4.7% (inactive) |
| CCN1CCN(C(=O)N[C@H](C(=O)N[C@@H]2C(=O)N3C(C(=O)O)=C(CSc4nnnn4C)CS[C@@H]23)c2ccc(O)cc2)C(=O)C1=O | 3.22% (inactive) |
| COc1ccc([C@@H]2CNC(=O)C2)cc1OC1CCCC1 | 2.36% (inactive) |
| COc1ccc2c(c1OC)C(=O)OC2[C@H]1c2c(cc3c(c2OC)OCO3)CCN1C (stereo not given in full) | -11.3% (inactive) |
| CN1[C@H]2CC(OC(=O)[C@@H](CO)c3ccccc3)C[C@H]1[C@H]1O[C@H]12 (stereo not given in full) | -45.8% (active) |
| c1coc(CNc2ncnc3nc[nH]c23)c1 | 1.53% (inactive) |

— PubChem BioAssay (NCATS)
